Assay results from PubChem BioAssay (NCATS).
Inconclusive results are not listed. Calls of active or inactive are those of the source. Calls follow the shape of the dose curve; as a rule, active = well fitted inhibition curve with a large enough effect; inconclusive = small, poorly fitted or top-dose-only effect; inactive = flat fitted curve, though single readings scatter.

Molecular target: Tyrosyl-DNA phosphodiesterase 1 (Homo sapiens) (UniProt Q9NUW8)
Assay: Confirmation Assay for Inhibitors of Tyrosyl-DNA Phosphodiesterase (TDP1) (AID 489007); also: nearly all actives have a fitted effect of over 40% in size
Settings: recombinant human TDP1 enzymatic activity, dose-response
Method in brief: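 Confirmation of primary-screen follow-ups in a qHTS format. Substrate cleavage by Tdp1 (1 nM) of a 3'-phosphotyrosine-FITC, 5'-biotin oligo (15 nM) was monitored as decreased AlphaScreen signal after a 5 min room-temperature reaction.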
Potency is read from the fitted curve at half-maximal effect.

Sequence of Tyrosyl-DNA phosphodiesterase 1 (Homo sapiens) (Q9NUW8 whole entry, looked up): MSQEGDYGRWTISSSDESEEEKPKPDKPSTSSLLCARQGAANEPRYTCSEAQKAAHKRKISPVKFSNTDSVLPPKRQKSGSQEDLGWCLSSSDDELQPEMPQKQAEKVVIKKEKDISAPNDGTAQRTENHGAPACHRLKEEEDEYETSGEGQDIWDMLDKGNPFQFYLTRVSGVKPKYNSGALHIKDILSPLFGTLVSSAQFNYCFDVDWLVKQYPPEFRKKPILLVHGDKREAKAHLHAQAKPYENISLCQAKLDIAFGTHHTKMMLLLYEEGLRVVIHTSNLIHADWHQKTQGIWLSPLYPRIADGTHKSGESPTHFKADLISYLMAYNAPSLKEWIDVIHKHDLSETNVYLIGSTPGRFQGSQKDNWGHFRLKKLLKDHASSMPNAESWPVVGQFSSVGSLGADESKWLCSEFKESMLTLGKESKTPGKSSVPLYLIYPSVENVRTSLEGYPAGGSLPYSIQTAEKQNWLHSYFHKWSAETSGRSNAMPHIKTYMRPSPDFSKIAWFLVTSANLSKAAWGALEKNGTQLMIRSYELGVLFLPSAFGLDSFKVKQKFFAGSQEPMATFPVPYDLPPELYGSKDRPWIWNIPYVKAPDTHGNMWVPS

Potency, active:
Cc1ccc(C(=O)O)cc1-c1ccc(/C=C2/NC(=O)N(c3ccccc3)C2=O)o1 7.08 µM
O=C(O)C1C2C=CC(C2)C1C(=O)NCc1cccs1 (centres undefined) 31.6 µM
Nc1ccc(N)c(C(=O)O)c1 0.199 µM
CCOC(=O)c1sc2nc3c(SCCC(=O)O)cc(C(=O)c4cc(OC)ccc4O)cn3c(=O)c2c1C 2.82 µM
Nc1cc([N+](=O)[O-])ccc1N1C(=O)CCCC1=O 15.8 µM
N#CC(C#N)=Cc1cccn1-c1ccc(C(=O)O)cc1 3.98 µM
COC(=O)c1cc(NC(=O)c2ccc3c(c2)NC(=O)c2ccccc2S3)cc(C(=O)OC)c1 25.1 µM
Cc1ccc(NC(=O)CN2C(=O)N/C(=C/c3cccn3-c3ccc(C(=O)O)cc3)C2=O)cc1 0.282 µM
O=C(N/N=C/c1cccc(Br)c1)c1ccc(Br)cc1 50.1 µM
COc1ccc2nc(N3CCCCC3)c(C#N)cc2c1 31.6 µM
C=CCc1cccc2cc(C(=O)Nc3ccc(S(=O)(=O)Nc4nnc(CC)s4)cc3)c(=O)oc12 15.8 µM
CC1=CCC(C(=O)O)C(C(=O)Nc2ccc(-c3nc4ccc(C)cc4s3)cc2)C1 (centres undefined) 31.6 µM
CC1=NN(c2ccc(Cl)c(C(=O)O)c2)C(=O)/C1=C\c1ccc(-c2ccc(C(=O)O)cc2)o1 14.1 µM
O=S(=O)(O)c1ccc2c(c1)-c1nc-2nc2[nH]c(nc3nc(nc4[nH]c(n1)c1ccc(S(=O)(=O)O)cc41)-c1ccc(S(=O)(=O)O)cc1-3)c1ccc(S(=O)(=O)O)cc21 0.0282 µM
COc1ccc(CCN2C(=O)C3C4CC(C5C(C(N)=O)=NOC45)C3C2=O)cc1OC (centres undefined) 112 µM
Cn1c(-n2cccc2)c(-c2c(-c3ccccc3)[nH]c3c2c(=O)[nH]c(=O)n3C)c(=O)[nH]c1=O 100 µM
Cc1ccccc1Nc1cccc2nonc12 100 µM
O=C(NC1CC1)c1cc(-c2ccco2)nc2ccccc12 3.55 µM
O=C1CCCC(O)=C1N=Nc1ccc(C(=O)O)cc1 1.41 µM
COc1ccc(-n2cccc2/C=C2\C(=N)N3N=C(c4ccco4)SC3=NC2=O)cc1 14.1 µM
O=C(O)CNC(=O)CC1S/C(=N/N=C2/NC(=O)CS2)NC1=O (centres undefined) 89.1 µM
CCCCNC(=O)COC(=O)c1ccc(Cl)c(S(=O)(=O)N2CCCC2)c1 100 µM
Cc1ccc(S(=O)(=O)N2CC=C(C(=O)NCc3ccc(F)cc3)CC2)cc1 28.2 µM
Oc1ccc(/C=N/N2CCOCC2)c(O)c1O 100 µM
O=C(O)c1cccc(-n2cccc2/C=C2/NC(=O)N(c3ccc(Cl)cc3)C2=O)c1 1.62 µM
CCN(CC)C(=O)COc1ccc2oc(-c3ccco3)cc(=O)c2c1 112 µM
O=C(O)C1CC=CCC1C(=O)Nc1ccccc1 (centres undefined) 14.1 µM
CCCCC(=O)Nc1ccc(C(=O)NNC(=O)CCc2ccccc2)cc1 100 µM
CCN(c1ccccc1)S(=O)(=O)c1cc(C(=O)O)ccc1C 12.6 µM
N#C/C(=C\c1ccc(OCc2ccc(F)cc2)cc1)C(=O)Nc1cccc(C(=O)O)c1 14.1 µM
Cc1ccc(NC(=O)CN2C(=O)S/C(=C\c3cccn3-c3cccc(C(=O)O)c3)C2=O)c(C)c1 15.8 µM
O=C(Nc1cc2c(oc1=O)CCCC2=O)c1ccc(Cl)cc1 31.6 µM
Fc1ccc(C2CC(c3cccs3)=NN2c2ccccc2)cc1 (centres undefined) 15.8 µM
Cc1ccc(S(=O)(=O)N2CCCN(c3nc4cc(C)ccc4cc3C#N)CC2)cc1 39.8 µM
Cc1c(C(=O)O)sc2nc3n(c(=O)c12)CCC3 6.31 µM
Cc1ccccc1NC(=O)CN1C(=O)S/C(=C\c2cccn2-c2cccc(C(=O)O)c2)C1=O 14.1 µM
O=C1NN(c2ccccc2)C(=O)/C1=C/c1ccc(-c2ccc(Cl)c(C(=O)O)c2)o1 7.08 µM
Cc1ccc2cc(C)c3nnc(SCC(=O)NCc4ccco4)n3c2c1 35.5 µM
CSc1ccccc1NC(=O)c1noc2c1CCC2 126 µM
